Results on 40 compounds are retold here after PubChem BioAssay (NCI).

Compounds without any hit were thinned out: in the full panel of roughly 79,000, 15% have a hit. A number with no mark means an inactive call. Active and inactive are the calls of the source. Cut-off read from the data, not from the text of the source: active = growth inhibition above about 70%; inactive = the rest.

One assay is described as follows: NCI Yeast Anticancer Drug Screen. Data for the rad50 strain (AID 155).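 Note: 0% = growth of vehicle-only cultures of the same strain.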 The following applies: S. cerevisiae rad50 strain growth inhibition; at 50.0 µM; active compounds read high. The procedure, abridged: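 Vehicle-treated cultures provide the reference for the growth inhibition reported for compound-exposed, repair-deficient yeast.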
Regarding `N#C/C(=C\c1ccco1)C(=O)Nc1ccc(Br)cc1`, the growth inhibition is 27.9%.
For `O=[N+]([O-])c1ccc(SCN(CSc2ccc([N+](=O)[O-])cc2)Cc2ccccc2)cc1`, the growth inhibition is -6.35%.
The same measure, in the same setting: next, `CN(C)CCC(O)(c1ccccc1)C(O)(CCN(C)C)c1ccccc1` (stereo not given): -3.15%.
In the case of `CCCCCCCCOC(=O)c1cc([N+](=O)[O-])c(Sc2ncnc3nc[nH]c23)c([N+](=O)[O-])c1`, the growth inhibition is 32%.
Same read-out and setting: next, `CC(=O)NC(Cc1ccc(C)cc1)C(=O)O` (stereo not given): 3.35%; `Nc1cccc(SC2CC(=O)N(c3ccc4c(c3)OCO4)C2=O)c1` (stereo not given): 90.4% (active).
For `N#Cc1c2c(n3c1[nH]c(=O)c1ccccc13)CCCC2`, the growth inhibition is 24.4%.
Take `Cc1nc2c(=O)n3c4c(cccc4c2o1)CCC3`: the growth inhibition was 14.4%.
The same measure, in the same setting: next, `O=C1c2cc(Cl)ccc2-n2c(noc2=O)C2CSCN12` (stereo not given): -8%; `O=C1CC2[C@@H](N3CCCC3)CCC(N1Cc1ccccc1)C2(O)O` (stereo not given in full): -6.75%.
As for `CC(=O)OCCCC(=O)Nc1cc([N+](=O)[O-])ccc1OCc1ccccc1`, the growth inhibition is 12.4%.
Consider `Cc1ccc(NC(=O)C(=O)C(C(=O)c2ccc3ccccc3c2)C2OC(=O)c3ccccc32)c(C)c1` (stereo not given), for which the growth inhibition was 45.6%.
Turning to `[O-][n+]1c2ccccc2[n+]([O-])c2cc(O)ccc21`, the growth inhibition is 20.4%.
Consider `Cc1cccc(NC(=O)c2ccc(Cl)cc2Cl)n1` (tested in a mixture with another compound), for which the growth inhibition was -2.95%.
Same read-out and setting: next, `COC(=O)c1cc([O-])c2sc(C)c(C)[n+]2n1`: 4.25%; `COc1nc(NC2OCC(O)C(O)C2O)c(Br)c(=O)n1C` (stereo not given): 4.9%.
Still for that read-out and setting: the same measure for `C=CCN1C(=O)c2ccccc2S1(=O)=O`: 8.2%.
Turning to `CCOC(=O)NCc1ccccc1`, the growth inhibition was 19%.
Still for that read-out and setting: the same measure for `CCOc1cc(/C=C2\N=C(c3ccccc3)OC2=O)ccc1O`: 5%.
On the same count and under the same terms, next, `c1ccc(C2=NOC3C4CCC(C4)C23)cc1` (stereo not given): -37.6%.
The same measure, in the same setting: the same measure for `OCC1C=Cc2ccccc21` (stereo not given): -3.8%; for `CCCCCCCCCCNC(=O)C(OC(C)=O)C(OC(C)=O)C(OC(C)=O)C(COC(C)=O)OC(C)=O` (stereo not given): 29.4%.
On to `NC1=NC(c2ccccc2)C2=C(N1)C(=O)N(Cc1ccccc1)C2` (stereo not given), for which the growth inhibition was 5.65%.
The same measure, in the same setting: next, `O=C(O)c1cccc(Cl)c1-c1c(Cl)cccc1C(=O)O`: 4.65%.
For the compound `N#C/C(=C/N1CCNC1=S)C(N)=O`, the growth inhibition is 4.95%.
Take `N#CC1=CNc2ccccc2N=C1N`: the growth inhibition was 8.55%.
The same measure, in the same setting: the same measure for `CCCCC(O)(CCCC)C(C)(C)C`: 3.7%; for `O=C1C(Cl)N(c2ccccc2[N+](=O)[O-])C1c1c[nH]c2ccccc12` (stereo not given): -13.6%.
Turning to `COc1ccc2cc(C(=O)CCC(=O)O)ccc2c1`, the growth inhibition was 2.7%.
`O=Cc1cccc2c([N+](=O)[O-])cccc12`: the growth inhibition is 55.5%.
As to `Nc1cc(S(=O)(=O)O)cc2cccc(S(=O)(=O)O)c12`, the growth inhibition was 7%.
Consider `O=C(CCCCC(=O)NC1c2ccccc2Oc2ccccc21)NC1c2ccccc2Oc2ccccc21`, for which the growth inhibition is 35.2%.
On the same count and under the same terms, next, `NCC1CCC(C(=O)O)CC1` (stereo not given): -14.4%; `COC(C)C(NC=O)C(=O)O` (stereo not given): 18.8%; `C/C(O)=C(\N=Nc1ccccc1)C(N)=O`: -9.45%.
The same measure, in the same setting: the same measure for `Cc1cc2c(cc1C)OC(=O)CC2`: 14.3%.
Same read-out and setting: the same measure for `CNCCS(=O)(=O)O`: 13.9%; for `Cc1c(-c2ccccc2)c2ccccc2c2ccccc12`: -10%; for `COc1cccc(CCN(CCOC(N)=O)CCOC(N)=O)c1OC`: -10.1%.
For the compound `COc1cc(C)c2cccc(C)c2n1`, the growth inhibition was 6.6%.

A further assay is described as follows: NCI Yeast Anticancer Drug Screen. Data for the mec2-1 strain (AID 157). The following applies: S. cerevisiae mec2-1 strain, at 50.0 µM, active compounds read high. In a few lines: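 Vehicle-treated cultures served as reference for growth inhibition of compound-exposed mec2-1 yeast.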
Regarding `N#C/C(=C\c1ccco1)C(=O)Nc1ccc(Br)cc1`, the growth inhibition was -3.75%.
On the same count and under the same terms, next, `O=[N+]([O-])c1ccc(SCN(CSc2ccc([N+](=O)[O-])cc2)Cc2ccccc2)cc1`: -6.85%; `CN(C)CCC(O)(c1ccccc1)C(O)(CCN(C)C)c1ccccc1` (stereo not given): -14.8%; `CCCCCCCCOC(=O)c1cc([N+](=O)[O-])c(Sc2ncnc3nc[nH]c23)c([N+](=O)[O-])c1`: 30%.
The same measure, in the same setting: next, `CC(=O)NC(Cc1ccc(C)cc1)C(=O)O` (stereo not given): -3.75%; `Nc1cccc(SC2CC(=O)N(c3ccc4c(c3)OCO4)C2=O)c1` (stereo not given): 92.8% (active); `N#Cc1c2c(n3c1[nH]c(=O)c1ccccc13)CCCC2`: 10%.
With `Cc1nc2c(=O)n3c4c(cccc4c2o1)CCC3`, the growth inhibition was 10.4%.
In the case of `O=C1c2cc(Cl)ccc2-n2c(noc2=O)C2CSCN12` (stereo not given), the growth inhibition was -10.3%.
The same measure, in the same setting: next, `O=C1CC2[C@@H](N3CCCC3)CCC(N1Cc1ccccc1)C2(O)O` (stereo not given in full): -38%; `CC(=O)OCCCC(=O)Nc1cc([N+](=O)[O-])ccc1OCc1ccccc1`: -3.35%.
With `Cc1ccc(NC(=O)C(=O)C(C(=O)c2ccc3ccccc3c2)C2OC(=O)c3ccccc32)c(C)c1` (stereo not given), the growth inhibition is 26.6%.
Still for that read-out and setting: next, `[O-][n+]1c2ccccc2[n+]([O-])c2cc(O)ccc21`: -4.05%; `Cc1cccc(NC(=O)c2ccc(Cl)cc2Cl)n1` (tested in a mixture with another compound): -7.05%.
Turning to `COC(=O)c1cc([O-])c2sc(C)c(C)[n+]2n1`, the growth inhibition was 19.6%.
Still for that read-out and setting: next, `COc1nc(NC2OCC(O)C(O)C2O)c(Br)c(=O)n1C` (stereo not given): -10.4%; `C=CCN1C(=O)c2ccccc2S1(=O)=O`: -2.35%; `CCOC(=O)NCc1ccccc1`: 8.7%.
For the compound `CCOc1cc(/C=C2\N=C(c3ccccc3)OC2=O)ccc1O`, the growth inhibition was 1.2%.
Consider `c1ccc(C2=NOC3C4CCC(C4)C23)cc1` (stereo not given), for which the growth inhibition was -20.4%.
Take `OCC1C=Cc2ccccc21` (stereo not given): the growth inhibition is 0.65%.
For the compound `CCCCCCCCCCNC(=O)C(OC(C)=O)C(OC(C)=O)C(OC(C)=O)C(COC(C)=O)OC(C)=O` (stereo not given), the growth inhibition is 12.6%.
With `NC1=NC(c2ccccc2)C2=C(N1)C(=O)N(Cc1ccccc1)C2` (stereo not given), the growth inhibition was -6.25%.
The same measure, in the same setting: next, `O=C(O)c1cccc(Cl)c1-c1c(Cl)cccc1C(=O)O`: -0.95%; `N#C/C(=C/N1CCNC1=S)C(N)=O`: 5%.
As for `N#CC1=CNc2ccccc2N=C1N`, the growth inhibition was -4.75%.
For the compound `CCCCC(O)(CCCC)C(C)(C)C`, the growth inhibition was 4.05%.
On to `O=C1C(Cl)N(c2ccccc2[N+](=O)[O-])C1c1c[nH]c2ccccc12` (stereo not given), for which the growth inhibition is -22.6%.
Still for that read-out and setting: the same measure for `COc1ccc2cc(C(=O)CCC(=O)O)ccc2c1`: -35%; for `O=Cc1cccc2c([N+](=O)[O-])cccc12`: 19.5%; for `Nc1cc(S(=O)(=O)O)cc2cccc(S(=O)(=O)O)c12`: -7.7%.
On to `O=C(CCCCC(=O)NC1c2ccccc2Oc2ccccc21)NC1c2ccccc2Oc2ccccc21`, for which the growth inhibition is 12.1%.
Still for that read-out and setting: the same measure for `NCC1CCC(C(=O)O)CC1` (stereo not given): -9.35%; for `COC(C)C(NC=O)C(=O)O` (stereo not given): 10.9%.
As to `C/C(O)=C(\N=Nc1ccccc1)C(N)=O`, the growth inhibition is 7.95%.
The same measure, in the same setting: next, `Cc1cc2c(cc1C)OC(=O)CC2`: 6.15%.
Regarding `CNCCS(=O)(=O)O`, the growth inhibition was -3.05%.
Still for that read-out and setting: next, `Cc1c(-c2ccccc2)c2ccccc2c2ccccc12`: -15.6%; `COc1cccc(CCN(CCOC(N)=O)CCOC(N)=O)c1OC`: -5.25%.
Same read-out and setting: the same measure for `COc1cc(C)c2cccc(C)c2n1`: 3.85%.
